The results in this text go back to PubChem BioAssay (NCATS).

Experiment [1] is described as follows: qHTS of pediatric cancer cell lines to identify multiple opportunities for drug repurposing: Primary screen for A673 cells (AID 1347092). Note: potency is the fitted concentration of half-maximal effect; nearly all actives have a fitted effect of over 45% in size. In short, it runs like this:
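Cell viability of A673 measured by CellTiter-Glo ATP luminescence after 48 hours compound exposure. Dilution series spanned 0.78 nM to 46 µM (MIPE, 11-point) or 0.59 nM to 46 µM (NPC, 8-point); bortezomib 2.3 uM positive control.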
In general terms: In qHTS, concentration-response curves come from the screen itself.

Experiment [2] in a line: qHTS of pediatric cancer cell lines to identify multiple opportunities for drug repurposing: Primary screen for SK-N-MC cells (AID 1347093).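 For activity change, negative = cytotoxic: series mostly up to about 46 µM; plate controls were DMSO neutral control for no effect and bortezomib for full effect.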 Note: potency is the fitted concentration of half-maximal effect. In short, it runs like this:
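Metabolically active cells were quantified by ATP-dependent luminescence (CellTiter-Glo, 15 min at room temperature) following 48 h treatment. Cells had been plated at 500-1,000 per well and settled for 5 h beforehand.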

The nature of experiment [3]: qHTS of pediatric cancer cell lines to identify multiple opportunities for drug repurposing: Primary screen for U-2 OS cells (AID 1347096).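 For activity change, negative = cytotoxic: plate controls were DMSO wells for no effect and bortezomib positive control wells for full effect.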 Note: nearly all actives have a fitted effect of over 50% in size. Put shortly:
(§1)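 Viability after 48 h compound treatment at 37C, 500-1,000 cells/well, read as ATP luminescence with CellTiter-Glo. Primary screens used 11-point (MIPE, 0.78 nM-46 µM) or 8-point (NPC, 0.59 nM-46 µM) final concentrations; follow-up screens used 11-point dilutions.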

Experiment [4] in a line: qHTS of pediatric cancer cell lines to identify multiple opportunities for drug repurposing: Primary screen for Saos-2 cells (AID 1347097). For activity change, negative = cytotoxic: % is set by controls: 0 for no effect and ±100 for the full control effect. Note: nearly all actives have a fitted effect of over 40% in size. In short, it runs like this:
(§2)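 Following a 5-hour attachment period, cells at 500-1,000/well received compounds and were cultured for 48 hours. CellTiter-Glo was added and luminescence read to estimate viable, metabolically active cells.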

Experiment [5] in a line: qHTS of pediatric cancer cell lines to identify multiple opportunities for drug repurposing: Primary screen for SK-N-SH cells (AID 1347098).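 For activity change, negative = cytotoxic: DMSO served as neutral control and bortezomib at 2.3 µM as positive control; % is set by controls: 0 for no effect and ±100 for the full control effect.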 Note: nearly all actives have a fitted effect of over 65% in size. Note: potency is the fitted concentration of half-maximal effect. In short, it runs like this: (§3)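 Cells (500-1,000/well) rested 5 h, then received compounds for 48 h; metabolically active cells were measured by CellTiter-Glo luminescence. Final concentrations spanned up to 46 µM (MIPE, 11-point) or 0.59 nM-46 µM (NPC, 8-point) in primary screens, 11-point in follow-ups.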

Experiment [6] is described as follows: qHTS of pediatric cancer cell lines to identify multiple opportunities for drug repurposing: Primary screen for NB1643 cells (AID 1347099).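 For activity change, negative = cytotoxic: plate controls were DMSO neutral control for no effect and bortezomib positive control for full effect.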 Note: nearly all actives have a fitted effect of over 50% in size. Note: potency is the fitted concentration of half-maximal effect. Put shortly: as §2
The nature of experiment [7]: qHTS of pediatric cancer cell lines to identify multiple opportunities for drug repurposing: Primary screen for LAN-5 cells (AID 1347100).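 For activity change, negative = cytotoxic: plate controls were DMSO neutral control for no effect and bortezomib positive control for full effect.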 Note: potency is the fitted concentration of half-maximal effect. Put shortly:
as §1

The nature of experiment [8]: qHTS of pediatric cancer cell lines to identify multiple opportunities for drug repurposing: Primary screen for OHS-50 cells (AID 1347103).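 For activity change, negative = cytotoxic: plate controls were DMSO neutral control for no effect and bortezomib positive control for full effect.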 Note: nearly all actives have a fitted effect of over 40% in size. Note: potency is the fitted concentration of half-maximal effect. Put shortly:
as §3

A short description of experiment [9]: qHTS of pediatric cancer cell lines to identify multiple opportunities for drug repurposing: Primary screen for MG 63 (6-TG R) cells (AID 1347105). For activity change, negative = cytotoxic: % is set by controls: 0 for no effect and ±100 for the full control effect. Note: nearly all actives have a fitted effect of over 50% in size. Put shortly: as §2
A short description of experiment [10]: qHTS of pediatric cancer cell lines to identify multiple opportunities for drug repurposing: Primary screen for control Hh wild type fibroblast cells (AID 1347106).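 Note: series mostly up to about 46 µM; % is set by controls: 0 for no effect and ±100 for the full control effect; a drop in luminescence marks cytotoxicity and a rise apparent proliferation; nearly all actives have a fitted effect of over 55% in size.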 Put shortly:
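Cells (500-1,000/well) in growth media were settled 5 h at 37 degrees C, then given compounds for 48 h. Viability was read as CellTiter-Glo luminescence. Primary runs used MIPE at 11 points (0.78 nM-46 µM) and NPC at 8 points (0.59 nM-46 µM); follow-ups used 11 points.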

A short description of experiment [11]: qHTS of pediatric cancer cell lines to identify multiple opportunities for drug repurposing: Primary screen for NB-EBc1 cells (AID 1347095).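 For activity change, negative = cytotoxic: plate controls were DMSO neutral control for no effect and bortezomib for full effect.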 Note: potency is the fitted concentration of half-maximal effect. In short, it runs like this:
as §2

Experiment [12] in a line: qHTS of pediatric cancer cell lines to identify multiple opportunities for drug repurposing: Primary screen for BT-12 cells (AID 1347101).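 For activity change, negative = cytotoxic: plate controls were DMSO for no effect and bortezomib positive control for full effect.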 Note: nearly all actives have a fitted effect of over 25% in size. Note: potency is the fitted concentration of half-maximal effect. Put shortly: as §3
Experiment [13] is described as follows: qHTS of pediatric cancer cell lines to identify multiple opportunities for drug repurposing: Primary screen for RD cells (AID 1347104).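 For activity change, negative = cytotoxic: plate controls were DMSO for no effect and bortezomib for full effect.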 Note: nearly all actives have a fitted effect of over 55% in size. Note: potency is the fitted concentration of half-maximal effect. Put shortly: as §2
A short description of experiment [14]: qHTS of pediatric cancer cell lines to identify multiple opportunities for drug repurposing: Primary screen for Rh30 cells (AID 1347107). For activity change, negative = cytotoxic: series mostly up to about 46 µM; % is set by controls: 0 for no effect and ±100 for the full control effect. Note: nearly all actives have a fitted effect of over 75% in size. In short, it runs like this:
as §1

The nature of experiment [15]: qHTS of pediatric cancer cell lines to identify multiple opportunities for drug repurposing: Primary screen for Rh41 cells (AID 1347108). Note: nearly all actives have a fitted effect of over 70% in size. Note: potency is the fitted concentration of half-maximal effect. Put shortly: as §2
The nature of experiment [16]: qHTS of pediatric cancer cell lines to identify multiple opportunities for drug repurposing: Confirmatory screen for A673 cells (AID 1347110). Note: nearly all actives have a fitted effect of over 65% in size. Note: potency is the fitted concentration of half-maximal effect. In short, it runs like this:
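Viability was read as ATP luminescence (CellTiter-Glo) after 48 h of compound exposure at 37 C in A673 cells seeded at 500-1,000/well. Titrations reached 46 uM final, with 11 points in the confirmatory screen. Concentration-response curves were fitted directly.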

Experiment [17] in a line: qHTS of pediatric cancer cell lines to identify multiple opportunities for drug repurposing: Confirmatory screen for SK-N-MC cells (AID 1347111).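 Note: cells exposed to compound for 48 h before the readout; nearly all actives have a fitted effect of over 70% in size.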 Note: potency is the fitted concentration of half-maximal effect. Put shortly:
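SK-N-MC cells at 500-1,000 cells/well in growth media were pre-incubated 5 h, then exposed to compounds at 11-point dilutions for 48 h at 37 degrees C, 5% CO2. Viability was read as CellTiter-Glo luminescence.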

Experiment [18] can be described thus: qHTS of pediatric cancer cell lines to identify multiple opportunities for drug repurposing: Primary screen for BT-37 cells (AID 1347094).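 For activity change, negative = cytotoxic: series mostly up to about 57 µM; plate controls were DMSO for no effect and bortezomib for full effect.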 In short, it runs like this: as §2
Experiment [19] in a line: qHTS of pediatric cancer cell lines to identify multiple opportunities for drug repurposing: Primary screen for Rh18 cells (AID 1347102). Note: % is set by controls: 0 for no effect and ±100 for the full control effect; nearly all actives have a fitted effect of over 65% in size. Put shortly:
as §1

Experiment [20] is described as follows: qHTS of pediatric cancer cell lines to identify multiple opportunities for drug repurposing: Confirmatory screen for NB1643 cells (AID 1347109). Note: nearly all actives have a fitted effect of over 45% in size. Put shortly: as §1

Results filed as inconclusive are left out. A number with no mark means an inactive call. Active and inactive are the calls of the source. Calls come from the whole dose curve; as a rule, active = well fitted curve in the direction sought with a large enough effect; inconclusive = small, poorly fitted or top-dose-only effect, or another doubt; inactive = no such curve, though single readings can be large; an effect the other way counts as inactive or inconclusive.

As to `N#Cc1ccc(COC[C@H]2O[C@@H](n3c(NCc4ccc(Cl)c(Cl)c4)nc4c(N)ncnc43)[C@@H](O)[C@@H]2O)cc1`, the Potency was 7.43 µM (active) in [1]; 20.9 µM (active) in experiment [2]; 19.2 µM (active) in experiment [5]; 18.7 µM (active) in experiment [6]; 16.6 µM (active) in experiment [7]; 6.85 µM (active) in experiment [8]. For the same molecule, the Potency result in experiment [3], in [4], in experiment [9] and in experiment [10] was “inactive” in each case.

For the molecule `CCC(C=C[C@@H]1OC(=O)C=C[C@H]1C)=C[C@H](C)CC=CC(C)=C[C@@H](C)C(=O)[C@@H](C)[C@H](O)[C@@H](C)CC(C)=CC(=O)O`, the Potency was 0.0247 µM (active) in experiment [1]; 0.0247 µM (active) in experiment [2]; 0.0247 µM (active) in [11]; 0.0403 µM (active) in [5]; 0.0277 µM (active) in [6]; 0.0322 µM (active) in experiment [12]. Moreover, the Potency in experiment [8] is 0.128 µM (active); in [13] it was 0.0782 µM (active); in [15] it was 0.0247 µM (active); in [16], 0.0322 µM (active); in experiment [17], 0.0064 µM (active). Further, in experiment [14], the activity change, negative = cytotoxic was -1.27% [at 1.86 µM].

`NC(=O)c1cccc(-c2cccc(OC(=O)NC3CCCCC3)c2)c1`: the Potency entry in experiment [2], in experiment [18], in experiment [11], in experiment [3], in experiment [4] and in [5] was “inactive” in each case. The Potency entry in experiment [6], in [7], in experiment [12], in experiment [19], in experiment [8] and in experiment [13] was “inactive” throughout. Further, the Potency entry in experiment [10], in experiment [14] and in experiment [15] was “inactive” throughout.

Consider `C[C@]12C=CC(=O)N[C@@H]1CC[C@H]1[C@H]3CC[C@@H](C(=O)Nc4cc(C(F)(F)F)ccc4C(F)(F)F)[C@@]3(C)CC[C@@H]12`, for which the Potency result in experiment [2], in experiment [18], in experiment [3], in experiment [5], in experiment [7] and in experiment [12] was “inactive” throughout. Further, the Potency entry in experiment [19], in experiment [13], in experiment [9], in [10] and in experiment [14] was “inactive” in each case. Besides, the Potency in [4] was 16.6 µM (active).

For the molecule `CCOC(=O)[C@H](CCc1ccccc1)N[C@@H](C)C(=O)N1[C@@H](C(=O)O)C[C@H]2CCC[C@@H]21`, the Potency in experiment [2] is 1.87 µM (active); in [18] it was 21.7 µM (active); in experiment [11], 18.7 µM (active); in [3] it was 18.7 µM (active); in [4], 14.8 µM (active); in [5] it was 4.82 µM (active). For the same molecule, the Potency is 3.32 µM (active) in experiment [6]; 13.2 µM (active) in experiment [7]; 19.3 µM (active) in experiment [8]; 18.7 µM (active) in [13]; 18.7 µM (active) in [9]; 18.7 µM (active) in experiment [14]. Further, the Potency entry in experiment [10] is “inactive”.

On to `O=C1NC(O)CCN1[C@@H]1O[C@H](CO)[C@H](O)[C@H]1O` (some centres not stated), for which the Potency result in [2], in [11], in experiment [3], in experiment [4], in experiment [5] and in experiment [6] was “inactive” each time. The Potency result in experiment [7], in experiment [12], in experiment [19], in experiment [8], in [13] and in experiment [9] was “inactive” each time. Besides, the Potency result in experiment [10], in [14] and in experiment [15] was “inactive” throughout.

For the molecule `N#CC(=Cc1ccc(O)c(O)c1)C(=O)NCc1ccccc1`, the Potency in experiment [2] is 14.8 µM (active); in experiment [11] it was 23.5 µM (active). In addition, the Potency result in [3], in [19] and in experiment [10] was “inactive” each time.

As for `CC(C)(C)[C@H](NC(=O)c1ccc(N)c(Cl)c1)C(=O)N1CCC[C@@H]1C(=O)N[C@H](C#N)CC(=O)O`, the values for the Potency in experiment [2] and in experiment [6] were 0.235 µM (active) and 1.05 µM (active), respectively. Moreover, the activity change, negative = cytotoxic in experiment [18] was -11.4% [at 6.03 µM]; in [11], 14.9% [at 4.84 µM]; in experiment [3], 9.94% [at 4.84 µM]; in experiment [5] it was 23.1% [at 6 µM]; in experiment [7] it was 8.05% [at 4.84 µM]; in experiment [12], 15.5% [at 6.03 µM]. The activity change, negative = cytotoxic in [19] was 0.535% [at 4.84 µM]; in [8], -19.6% [at 6.18 µM]; in [9], -25.9% [at 4.84 µM]; in [10] it was -7.94% [at 4.84 µM]; in experiment [14] it was 14.6% [at 4.84 µM].

On to `C=C1C[C@@]2(O)O[C@@]3(C[C@H]2C(C)C)[C@H](C)CC[C@H]13`, for which the Potency entry in experiment [2], in experiment [18], in experiment [11], in experiment [4], in experiment [5] and in [6] was “inactive” in each case. Also, the Potency result in experiment [7], in experiment [12], in experiment [19], in experiment [8], in [13] and in [9] was “inactive” in each case. The Potency result in experiment [10], in [14] and in experiment [15] was “inactive” each time.

Consider `CC(=O)ON=C1C(c2c(O)[nH]c3cc(Br)ccc23)=Nc2ccccc21`, for which the Potency in experiment [2] is 0.0118 µM (active); in experiment [18] it was 6.11 µM (active); in experiment [11], 5.26 µM (active); in experiment [4], 11.8 µM (active); in experiment [6], 16.6 µM (active); in experiment [12], 19.3 µM (active). The Potency was 6.62 µM (active) in experiment [13]; 2.96 µM (active) in [15]; 16.5 µM (active) in [20]; 7.37 µM (active) in [16]; 8.27 µM (active) in experiment [17]. Also, the Potency result in experiment [10] is “inactive”.

Regarding `O=S(=O)(O)CCSSCCS(=O)(=O)O`, the Potency in experiment [2] is 10.5 µM (active); in experiment [6], 23.5 µM (active). The Potency entry in experiment [18], in experiment [11], in experiment [3], in [4], in experiment [7] and in [19] was “inactive” in each case. The Potency entry in experiment [13], in [9], in experiment [10], in [14], in [20] and in experiment [16] was “inactive” throughout. Further, the Potency result in [17] was “inactive”.
